The values below come from PubChem BioAssay (NCI).

The panel holds about 83,000 compounds, 20% with a hit somewhere; the sample as a whole holds those more often.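 Method: cells in 96-well plates; compound added at one concentration; 48 h incubation; percent growth measured; values under 10 scored active.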 A number with no mark means an inactive call. Active and inactive are the calls of the source.

Holding throughout (test): NCI-60 one-dose screen, 48 h (100 = growth as untreated, 0 = no growth, -100 = all killed)
Holding throughout (conditions): 10 µM

Test [1] concerns SK-MEL-2 melanoma.
In test [2] the test system is EKVX NSCLC.
In test [3] the test system is UO-31 renal.
In test [4] the test system is TK-10 renal.
In test [5] the test system is ACHN renal.
The subject of test [6] is CAKI-1 renal.
Test [7] deals with A498 renal.
Test [8] concerns CCRF-CEM leukemia.
For test [9], the system named is MOLT-4 leukemia.

For `CCc1cc2n(n1)-c1ncc(C(=O)OC)cc1Oc1ccccc1-2`, the growth is 106% in test [1]; 98.5% in test [2]; 88.8% in [3]; 96.1% in test [4]; 108% in test [5]; 94% in test [6]. The growth in test [7] was 101%; in [8] it was 95.2%; in test [9], 95%.
With `COC(=O)c1cnc2c(c1)Oc1ccc(Cl)cc1-c1cc(C)nn1-2`, the growth was 98.3% in test [1]; 71.2% in [2]; 82.8% in test [3]; 95.4% in test [4]; 42.4% in [5]; 57.8% in [6]. The growth is 99.2% in test [7], 121% in test [8] and 102% in [9].
On to `CCc1c(C(=O)NCc2c(O)ccc3cccc(O)c23)[nH]c(C)c1C(C)=O`, for which the growth in test [1] was 32.7%; in test [2] it was 27.6%; in [3], 12.5%; in test [4], 46.8%; in test [5] it was 11.6%; in [6], 34.2%. In addition, the growth was 49.3% in [7], 16.6% in [8] and 19.6% in test [9].
Regarding `O=S(=O)(NC1c2ccccc2Oc2ccccc21)c1ccccc1`, the growth in test [1] is 94%; in test [2], 102%; in test [3], 81.9%; in test [4], 86.4%; in test [5] it was 84.5%; in test [6], 90.1%. The growth in test [7] is 92.2%; in test [8], 61.8%; in test [9], 88.1%.
Turning to `CCCCCCCCCCSC(=N)N` (tested in a mixture with another compound), the growth in [1] is 81.2%; in test [2] it was 74.8%; in test [3] it was 64.4%; in test [4], 90.1%; in [5], 81.1%; in test [6], 87.9%. The growth was 80.1% in [7], 56.2% in test [8] and 43.9% in [9].
On to `Cc1ccc(-n2c(-c3cc4c([nH]c5ccccc54)c(-c4cccc(O)c4)n3)n[nH]c2=S)cc1`, for which the growth is -48.1% (active) in [1]; 19.4% in test [2]; 30.9% in [3]; 24.9% in test [4]; 32.6% in test [5]; 7.33% (active) in [6]. Also, the growth in [7] is -40% (active); in test [8] it was 7.56% (active); in [9], 0.747% (active).
On to `COCCOC(=O)NC(=O)Nc1ccc(/C(=N/O)c2ccc(Cl)cc2)cc1`, for which the growth was 18.7% in test [1]; 29.6% in [2]; 36.8% in test [3]; 62.6% in test [4]; 39% in test [5]; 30.6% in test [6]. Further, the growth in test [7] is -14.2% (active); in test [8] it was 8.24% (active); in test [9], 9.91% (active).
Regarding `CCCCCCCCCCN=C(c1ccc(N(C)C)cc1)c1ccc(N(C)C)cc1`, the growth in [1] is 23.3%; in test [2], 29.3%; in [3], 52.8%; in [4], 55.7%; in [5] it was 43.3%; in test [6] it was 35.7%. Also, the growth in test [7] was -9.41% (active); in test [8], 28.1%; in test [9], 24.6%.
In the case of `NC1CCC(Nc2nc(NCc3ccc(-c4ccco4)nc3)c3ncn(C4CCCC4)c3n2)CC1` (stereo unspecified), the growth in test [1] was -73.6% (active); in test [2], -2.93% (active); in test [3], 10.8%; in [4], 3.91% (active); in [5] it was 2.36% (active); in test [6], 17.3%. Moreover, the growth is -70.8% (active) in test [7], -0.411% (active) in test [8] and -12.3% (active) in test [9].
For `CCn1nc(-c2ccccn2)c2cccnc2c1=S`, the growth is 88.2% in test [1]; 59.9% in test [2]; 77.3% in [3]; 89.9% in [4]; 89.4% in test [5]; 86.6% in [6]. The growth in test [7] was 99.2%; in test [8], 31.5%; in test [9], 57.5%.
For the compound `NC(=O)c1ccc(Br)o1`, the growth in test [1] was 100%; in test [2], 104%; in [3], 93.2%; in test [4], 90.8%; in [5] it was 103%; in test [6], 102%. The growth in [7] was 108%; in [8], 119%; in test [9], 109%.
Consider `NC1CCC(Nc2nc(NCc3cc(Cl)ccc3O)c3ncn(C4CCCC4)c3n2)CC1` (stereo unspecified), for which the growth in [1] is -73.7% (active); in test [2] it was -18.7% (active); in test [3], 1.65% (active); in test [4] it was -3.98% (active); in [5] it was -5.98% (active); in [6], 9.61% (active). For the same compound, the values for the growth in [7], in [8] and in test [9] were -67.1% (active), -0.96% (active) and -15.5% (active), respectively.
Turning to `Cc1ccc2oc(=O)cc(/C(=C3/C=CC=N3)c3ccc[nH]3)c2c1`, the growth is 2.71% (active) in [1]; 16.5% in [2]; 5.2% (active) in [3]; 1.86% (active) in test [4]; 10% in [5]; 3.96% (active) in [6]. Moreover, the growth in [7] was -9.36% (active); in [8], 10.4%; in test [9], -3.84% (active).
For `CN(C1c2ccccc2Oc2ccccc21)S(=O)(=O)c1cc(Cl)ccc1Cl`, the growth is 42.9% in test [1]; 57.7% in test [2]; 49.5% in test [3]; 69% in test [4]; 53.4% in [5]; 54.2% in test [6]. The growth was 20.9% in [7], 42.7% in test [8] and 43.3% in [9].
